Compounds with a hit are over-represented: about 11% of the library has one in this group of screens.
BAZ2B block: qHTS Assay for Inhibitors of BAZ2B | Bromodomain adjacent to zinc finger domain protein 2B (Homo sapiens), Q9UIF8 | AID 504333, 2011 | AlphaScreen BAZ2B-H3K14Ac peptide displacement | 360,000 tested, 4.4% active | Potency, µM (doses to about 114 µM), actives largely listed as inhibitors; also: nearly all actives have a fitted effect of over 60% in size
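AlphaScreen displacement of biotin-H3(5-23)K14Ac peptide (50 nM final) from BAZ2B (50 nM final) in PBS pH 7.4, 0.01% Tween-20; complex preformed 30 min RT, then compounds (top 110 uM) 30 min RT, beads 20 min dark.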
G9a block: qHTS Assay for Inhibitors of Histone Lysine Methyltransferase G9a; Histone-lysine N-methyltransferase EHMT2 (Homo sapiens), Q96KQ7; G9a H3K9 monomethylation, AlphaScreen, 2 h; 350,000 tested, 8.8% active; Potency, µM (top dose mostly 102 µM), usual class: inhibitors; AID 504332, 2011; also: nearly all actives have a fitted effect of over 75% in size
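Methyltransferase reactions run at room temperature for 2 h (20 nM enzyme, 500 nM biotin-H3K9 peptide, 20 uM SAM) after a 15 min compound preincubation; product detected by AlphaScreen beads and anti-H3K9me1 antibody.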
HP1b chromo inh: HTS for Inhibitors of HP1-beta Chromodomain Interactions with Methylated Histone Tails. Potency, µM (highest dose often 114 µM), actives largely listed as inhibitors. 390,000 tested, 0.56% active. Chromobox protein homolog 1 (Homo sapiens), P83916. AlphaScreen HP1-beta / biotin-H3K9me3 peptide binding; also: nearly all actives have a fitted effect of over 70% in size
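AlphaScreen: HP1-beta (50 nM) preformed 30 min with biotin-H3(1-18)K9me3 peptide (50 nM) in PBS pH 7.4, 0.01% Tween-20. Compound added for 30 min at RT, then streptavidin donor/nickel chelate acceptor beads (10 ug/mL) for 30 min.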
L3MBTL1 block: qHTS Assay for the Inhibitors of L3MBTL1; Lethal(3)malignant brain tumor-like protein 1 (Homo sapiens), Q9Y468; AlphaScreen L3MBTL1–H3K9me1 peptide binding; Potency, µM (top dose mostly 57.1 µM), usual class: inhibitors; 230,000 tested, 0.66% active; AID 485360, 2010; also: nearly all actives have a fitted effect of over 60% in size
Target sequence (Q9Y468 whole entry, looked up): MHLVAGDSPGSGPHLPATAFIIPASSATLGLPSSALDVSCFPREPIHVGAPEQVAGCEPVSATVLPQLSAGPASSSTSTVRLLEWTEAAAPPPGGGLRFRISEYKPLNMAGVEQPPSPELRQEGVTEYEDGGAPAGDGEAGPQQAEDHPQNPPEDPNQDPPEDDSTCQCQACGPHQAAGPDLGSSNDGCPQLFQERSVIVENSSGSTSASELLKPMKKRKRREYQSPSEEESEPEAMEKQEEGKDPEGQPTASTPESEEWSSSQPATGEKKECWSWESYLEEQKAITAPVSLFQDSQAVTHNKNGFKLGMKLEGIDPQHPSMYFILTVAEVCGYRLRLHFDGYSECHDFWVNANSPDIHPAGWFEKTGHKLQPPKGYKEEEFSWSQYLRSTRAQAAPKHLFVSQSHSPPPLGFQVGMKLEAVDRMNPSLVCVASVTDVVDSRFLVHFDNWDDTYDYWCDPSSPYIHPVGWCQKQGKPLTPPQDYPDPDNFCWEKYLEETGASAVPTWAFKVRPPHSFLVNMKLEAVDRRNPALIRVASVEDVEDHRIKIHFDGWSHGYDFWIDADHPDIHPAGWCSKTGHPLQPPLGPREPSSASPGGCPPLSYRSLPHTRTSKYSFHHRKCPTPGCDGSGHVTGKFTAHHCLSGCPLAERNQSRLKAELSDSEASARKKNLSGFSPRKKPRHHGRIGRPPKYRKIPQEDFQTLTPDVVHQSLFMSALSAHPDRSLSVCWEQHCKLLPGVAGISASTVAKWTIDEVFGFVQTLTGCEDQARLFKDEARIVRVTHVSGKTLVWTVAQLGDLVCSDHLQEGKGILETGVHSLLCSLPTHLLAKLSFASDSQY
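AlphaScreen proximity signal between nickel-chelate acceptor and streptavidin donor beads (final 10 ug/mL) reports binding of 50 nM L3MBTL1 to 75 nM biotin-H3 K9me1 peptide; complex incubated with compounds 30 min at room temperature; cefsulodin titration as control.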
JMJD2A Tudor: qHTS Assay for Inhibitors of JMJD2A-Tudor Domain; Lysine-specific demethylase 4A (Homo sapiens), O75164; AlphaScreen JMJD2A-Tudor / H3K4me3 peptide binding; Potency, µM (highest dose often 114 µM), most hits filed as inhibitors; 390,000 tested, 4.4% active; AID 504339, 2011; also: nearly all actives have a fitted effect of over 50% in size
Hits are given with their value; . = inactive; ? = inconclusive; / = not tested or not shown; [ ] = dose if it differs, or a comment. Calls follow the shape of the dose curve; as a rule, active = well fitted inhibition curve with a large enough effect; inconclusive = small, poorly fitted or top-dose-only effect; inactive = no such curve, though single readings can be large or run the other way.

SMILES	BAZ2B block	G9a block	HP1b chromo inh	L3MBTL1 block	JMJD2A Tudor
O=C(Cc1ccccn1)c1ccc(Cl)cc1	.	.[2.33 µM]	.	.	.
O=C(NCCOCCn1c(=O)oc2ccccc21)Nc1ccc(Cl)cc1	.	.	.	/	.
O=C(NN=C(c1ccccc1)c1ccccn1)c1ccccc1	/	/	.	.	?
Cc1ccc2nc(N3C(=O)C(O)=C(C(=O)c4ccc(C)o4)C3c3cccc(O)c3)sc2c1 (stereo unspecified)	?	31.6µM	.	.	?
O=[N+]([O-])c1cccc(N/N=C/c2cc([N+](=O)[O-])ccc2O)c1	.	.	.	.	.
COc1ccc(OC)c(C2C(C(C)=O)=C(O)C(=O)N2CCC(=O)O)c1 (stereo unspecified)	50.1µM	?	.	/	?
Cn1c(=O)c2[nH]c(N=NNc3ccccc3F)nc2n(C)c1=O	20µM	1.8µM	20µM	.	7.9µM
CSCCC(NC(=O)c1ccco1)C(=O)NCC1CCCO1 (stereo unspecified)	.	.[12.7 µM]	.	.	.
COc1cc(NC(=O)CSc2nc(C)c(C(=O)Nc3ccccc3)c(-c3ccc(OC)c(OC)c3)c2C#N)c(OC)cc1Cl	.	.	.	/	.
OCCN(Cc1ccccc1)CC1CCCCC1	?	11µM	.	/	22µM
CC(=O)NC(C)c1cc(Cl)c2ccccc2c1O (stereo unspecified)	.	.[0.501 µM]	.	.	.
CCOC(=O)c1oc2c(C)c(O)ccc2c(=O)c1-c1nncn1-c1ccccc1	.	.	.	.	.
Cc1ccc(O)c(C2=NCCNC(C(F)(F)F)=C2)c1	.	?	.	/	.
C/C=C(/CC[C@@H](C)[C@H]1CCC2C3=CC[C@H]4[C@H](C)[C@@H](O)CC[C@]4(C)C3CC[C@@]21C)C(C)C (stereo partly specified)	/	.	/	/	/
Cn1c(=O)c2c(SCC(=O)Nc3ccccc3C(F)(F)F)nc(C3CCCC3)nc2n(C)c1=O	.	.	.	/	.
Cc1cc(=O)[nH]c2nnc(SCC(N)=O)n12	.	.	.	/	.
COc1ccccc1OCCNC1CCCC1	?	40µM	.	/	3.5µM
COc1ccc(CCNc2nc(C)c(C(C)=O)s2)cc1OC	?	4µM	?	/	?
O=C1c2ccccc2C(=O)N1CCCCNc1ccccc1	/	/	.	/	.
COCCNC(=O)c1cc2c(=O)n3cccc(C)c3nc2n1C	.	28µM	.	.	.
COc1ccccc1N1CCN(C2CCN(C(=O)COc3ccccc3)CC2)CC1	50µM	10µM	.	.	.
Cc1ccc(C)c(-c2ccc(=O)n(C(C)C(=O)Nc3ccccc3C(F)(F)F)n2)c1 (stereo unspecified)	.	.	.	/	.
Cc1ccc(-c2nc3ccccc3c(=O)n2NC(=S)N(C)C)cc1	.	3.98µM	?	.	.
CC(=O)Nc1cccc(C(=O)N2CCN(S(=O)(=O)c3ccc(C4CCCCC4)cc3)CC2)c1	/	/	.	/	.
COc1ccccc1NC(=O)C1=C(C)Nc2nc(SCc3ccccc3F)nn2C1c1cccnc1 (stereo unspecified)	.	.	.	/	.
SMILES	BAZ2B block	G9a block	HP1b chromo inh	L3MBTL1 block	JMJD2A Tudor
COc1cc(OC)c(NS(=O)(=O)c2cc(-c3cnc(C)o3)ccc2OC)cc1Cl	.	.[12.7 µM]	.	/	.
O=S(=O)(c1ccc(-c2csc(=Nc3ccccc3)n2CCCN2CCOCC2)cc1)N1CCOCC1	40µM	.[0.501 µM]	?	.	?
COc1ccc(CC(=O)Nc2c(C(=O)Nc3ccccc3F)oc3ccccc23)cc1	.	.	.	/	.
CCNC(=S)NS(=O)(=O)c1ccc(Cl)cc1	.	?	.	.	25µM
Cc1ccc(C)c(Nc2ncnc3c2cnn3-c2ccc(F)cc2)c1	.	.	.	/	.
O=c1c(-c2cccc(F)c2)nc2cncnc2n1Cc1ccccc1Cl	/	.[0.501 µM]	/	/	/
COc1ccc(OC)c(CNC(=O)C2CCN(c3nc4ccccc4nc3C(F)(F)F)CC2)c1	.	.	.	/	.
O=[N+]([O-])c1cc(S(=O)(=O)Nc2ccccc2)ccc1Nc1ccccc1	/	/	?	/	22µM
COc1ccc(N2CCN(C(=O)CN(c3ccc(OC)cc3)S(=O)(=O)c3ccccc3)CC2)cc1	?	39.8µM	.	/	?
Cc1cccc(NC(=O)CN2CCCCCC2)c1	?	14.1µM	50.1µM	/	20µM
CCN1CCN(c2ccc(S(=O)(=O)N3CCCCC3)cc2NC(=O)c2cc3ccccc3o2)CC1	.	35.5µM	.	?	?
Cc1ccc(NC(=O)CSc2ncn[nH]2)cc1C	?	.	.	/	?
N#Cc1ccccc1NC(=O)C(=O)NCC(c1ccc2c(c1)OCO2)N1CCOCC1 (stereo unspecified)	.	.	.	/	.
COc1ccc(S(=O)(=O)c2cn(C)c3ccc(C)cc3c2=O)cc1	.	.	.	/	.
CNCCCCOc1ccccc1-c1ccccc1	56µM	?	?	.	0.63µM
CCN(C(=O)CSc1nnc2c3ccccc3n(CC)c2n1)C1CCS(=O)(=O)C1 (stereo unspecified)	.	79µM	.	.	.
Cc1ccc(-c2csc(NC(=O)c3cccc(N4C(=O)CCC4=O)c3)n2)o1	.	8.91µM	.	.	79.4µM
COc1cc(Br)cc(CNc2ccc(F)c([N+](=O)[O-])c2)c1O	?	45µM	.	.	?
COc1cc(N=Nc2ccc(C)cc2S(N)(=O)=O)c(C)cc1N	/	/	20µM	/	6.3µM
COc1cccc(CN2CCN(CCCc3ccccc3)C(CCO)C2)c1O (stereo unspecified)	.	.	.	.	.
O=S(=O)(c1ccc2ncsc2c1)N1CCN(c2nc(-c3cccs3)nc3ccccc23)CC1	/	/	.	/	.
COc1cc(OC)nc(NC(=O)NS(=O)(=O)c2ccccc2Cl)n1	.	.	.	.	.
CCc1ccc(OCC(=O)c2c(O)c3ccccc3oc2=O)cc1	?	45µM	.	.	.
CN(Cc1ccccc1)Cc1nc2c([nH]1)c(=O)[nH]c(=O)n2C	.	.[12.7 µM]	.	.[11.4 µM]	1µM
CCOc1ccc(-c2cn(-c3cccc(SC)c3)c(=O)[nH]2)cc1	.	28µM	.	.	.
Cc1ccc(O)c(N=Cc2cc(Cc3ccccc3)cc([N+](=O)[O-])c2O)c1	10µM	?	?	.	39.8µM
